How the values were obtained:
Experiment in all cases: DAPPL (digital affinity profiling via proximity ligation, sequencing); 10 mM Tris-HCl pH 7.5, 50 mM NaCl, 1 mM DTT, 4% glycerol, room temperature, 30 min; GST-TFs on glutathione beads, 16-mer random dsDNA library, 0.1% formaldehyde crosslink after washing; high values mean tight binding
Details in all cases: protein: recombinant; tags: N-terminal GST; dsDNA, one strand shown
FLI1 = target: T1, FLI1 (Homo sapiens, UniProt Q01543 1-452)
T1 sequence: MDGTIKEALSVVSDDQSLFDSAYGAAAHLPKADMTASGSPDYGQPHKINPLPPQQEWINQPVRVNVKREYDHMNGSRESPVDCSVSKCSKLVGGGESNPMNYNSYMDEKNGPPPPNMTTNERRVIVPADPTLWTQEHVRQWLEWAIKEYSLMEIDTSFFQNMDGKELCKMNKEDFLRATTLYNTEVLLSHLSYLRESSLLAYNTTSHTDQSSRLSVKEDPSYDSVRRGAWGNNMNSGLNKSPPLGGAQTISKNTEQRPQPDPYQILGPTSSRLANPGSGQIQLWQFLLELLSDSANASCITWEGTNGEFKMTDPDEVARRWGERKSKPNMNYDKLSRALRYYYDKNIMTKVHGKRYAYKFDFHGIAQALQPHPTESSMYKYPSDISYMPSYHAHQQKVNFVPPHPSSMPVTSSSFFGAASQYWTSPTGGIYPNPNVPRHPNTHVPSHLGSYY
In short: (§1)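 Each value of binding signal is a hexamer's read frequency for a factor divided by the same hexamer's frequency in the tag-only sample. Barcoded, bead-captured GST fusions of human transcription factors made in yeast were pooled with that sample and incubated with 200 nmole of a random double-stranded 16-mer DNA library in Tris/NaCl/DTT/glycerol buffer at room temperature for 30 min. Washing, 0.1% formaldehyde crosslinking, proximity ligation, PCR and Illumina NextSeq500 sequencing followed.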

SPI1 = SPI1 (Homo sapiens, UniProt P17947 1-270)
In short: as §1

ELK3 = target: T2, ELK3 (Homo sapiens, UniProt P41970 1-407)
T2 sequence: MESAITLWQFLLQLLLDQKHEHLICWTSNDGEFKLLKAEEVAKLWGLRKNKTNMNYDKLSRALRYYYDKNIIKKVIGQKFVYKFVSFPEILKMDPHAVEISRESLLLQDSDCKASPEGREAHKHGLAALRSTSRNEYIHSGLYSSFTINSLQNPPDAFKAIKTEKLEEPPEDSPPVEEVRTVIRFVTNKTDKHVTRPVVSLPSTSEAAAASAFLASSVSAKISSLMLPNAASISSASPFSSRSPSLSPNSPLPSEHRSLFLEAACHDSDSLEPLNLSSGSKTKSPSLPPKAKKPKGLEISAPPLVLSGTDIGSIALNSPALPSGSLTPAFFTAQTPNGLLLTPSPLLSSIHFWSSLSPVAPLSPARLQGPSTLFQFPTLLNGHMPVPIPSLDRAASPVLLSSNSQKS
In short: as §1

ELF5 = target: T3, ELF5 (Homo sapiens, UniProt Q9UKW6-2 1-255)
T3 sequence: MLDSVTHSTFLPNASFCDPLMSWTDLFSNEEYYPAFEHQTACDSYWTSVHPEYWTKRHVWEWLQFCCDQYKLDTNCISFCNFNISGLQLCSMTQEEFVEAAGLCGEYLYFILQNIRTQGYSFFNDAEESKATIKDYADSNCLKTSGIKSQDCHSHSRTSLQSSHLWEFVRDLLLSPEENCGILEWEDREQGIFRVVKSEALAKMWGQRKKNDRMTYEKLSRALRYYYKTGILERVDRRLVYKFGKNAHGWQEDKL
In short: as §1

CRX = CRX (Homo sapiens, UniProt O43186 1-299)
CRX, sequence (O43186 whole entry): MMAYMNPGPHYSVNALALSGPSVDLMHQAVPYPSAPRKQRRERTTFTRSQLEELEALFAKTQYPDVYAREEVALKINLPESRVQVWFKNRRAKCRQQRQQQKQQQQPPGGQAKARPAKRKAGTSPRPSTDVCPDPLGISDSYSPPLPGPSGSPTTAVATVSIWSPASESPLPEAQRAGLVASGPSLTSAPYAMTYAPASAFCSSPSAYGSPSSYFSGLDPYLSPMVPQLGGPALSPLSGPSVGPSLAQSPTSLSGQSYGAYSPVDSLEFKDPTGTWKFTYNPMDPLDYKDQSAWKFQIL
In short: as §1

Row | Sequence | binding signal (FLI1) | binding signal (SPI1) | binding signal (ELK3) | binding signal (ELF5) | binding signal (CRX)
1 | TATGTC | 1.05 fold enrichment (6-mer frequency, TF over GST control) | 1.06 fold enrichment (6-mer frequency, TF over GST control) | 1.14 fold enrichment (6-mer frequency, TF over GST control) | 1.05 fold enrichment (6-mer frequency, TF over GST control) | 
2 | ACACGC | 1.15 fold enrichment (6-mer frequency, TF over GST control) |  | 1.12 fold enrichment (6-mer frequency, TF over GST control) | 1.02 fold enrichment (6-mer frequency, TF over GST control) | 
3 | CGTAGC | 1.13 fold enrichment (6-mer frequency, TF over GST control) | 1.04 fold enrichment (6-mer frequency, TF over GST control) |  | 1.05 fold enrichment (6-mer frequency, TF over GST control) | 
4 | CAAGTT | 1.11 fold enrichment (6-mer frequency, TF over GST control) |  | 1.03 fold enrichment (6-mer frequency, TF over GST control) | 1.03 fold enrichment (6-mer frequency, TF over GST control) | 
5 | ACAGCA | 1.01 fold enrichment (6-mer frequency, TF over GST control) |  | 1.02 fold enrichment (6-mer frequency, TF over GST control) |  | 
6 | TGGGGT | 1.02 fold enrichment (6-mer frequency, TF over GST control) | 1.04 fold enrichment (6-mer frequency, TF over GST control) | 1.17 fold enrichment (6-mer frequency, TF over GST control) | 1.01 fold enrichment (6-mer frequency, TF over GST control) | 
7 | AAGGGC | 1.06 fold enrichment (6-mer frequency, TF over GST control) |  | 1.18 fold enrichment (6-mer frequency, TF over GST control) | 1.04 fold enrichment (6-mer frequency, TF over GST control) | 
8 | CATTGT | 1.2 fold enrichment (6-mer frequency, TF over GST control) | 1.04 fold enrichment (6-mer frequency, TF over GST control) | 1.08 fold enrichment (6-mer frequency, TF over GST control) | 1.1 fold enrichment (6-mer frequency, TF over GST control) | 
9 | CGCCTG | 1.11 fold enrichment (6-mer frequency, TF over GST control) | 1.1 fold enrichment (6-mer frequency, TF over GST control) | 1.06 fold enrichment (6-mer frequency, TF over GST control) | 1.12 fold enrichment (6-mer frequency, TF over GST control) | 
10 | ACCATT | 1.22 fold enrichment (6-mer frequency, TF over GST control) | 1.16 fold enrichment (6-mer frequency, TF over GST control) | 1.28 fold enrichment (6-mer frequency, TF over GST control) | 1.15 fold enrichment (6-mer frequency, TF over GST control) | 
11 | ATGCCA | 1.01 fold enrichment (6-mer frequency, TF over GST control) |  |  | 1.01 fold enrichment (6-mer frequency, TF over GST control) | 
12 | CCAACC | 1.12 fold enrichment (6-mer frequency, TF over GST control) | 1.11 fold enrichment (6-mer frequency, TF over GST control) | 1.06 fold enrichment (6-mer frequency, TF over GST control) | 1.05 fold enrichment (6-mer frequency, TF over GST control) | 
13 | CACGCA | 1.11 fold enrichment (6-mer frequency, TF over GST control) |  | 1.14 fold enrichment (6-mer frequency, TF over GST control) |  | 
14 | CGATGC | 1.13 fold enrichment (6-mer frequency, TF over GST control) | 1.12 fold enrichment (6-mer frequency, TF over GST control) |  |  | 
15 | GCCCAA | 1.04 fold enrichment (6-mer frequency, TF over GST control) | 1.01 fold enrichment (6-mer frequency, TF over GST control) |  |  | 
16 | TGATAC | 1.13 fold enrichment (6-mer frequency, TF over GST control) | 1.19 fold enrichment (6-mer frequency, TF over GST control) | 1.08 fold enrichment (6-mer frequency, TF over GST control) | 1.1 fold enrichment (6-mer frequency, TF over GST control) | 1.1 fold enrichment (6-mer frequency, TF over GST control)
17 | CATCAT | 1.06 fold enrichment (6-mer frequency, TF over GST control) | 1.11 fold enrichment (6-mer frequency, TF over GST control) |  | 1.07 fold enrichment (6-mer frequency, TF over GST control) | 

Row | Sequence | binding signal (FLI1) | binding signal (SPI1) | binding signal (ELK3) | binding signal (ELF5) | binding signal (CRX)
18 | GCTATC | 1.07 fold enrichment (6-mer frequency, TF over GST control) | 1.12 fold enrichment (6-mer frequency, TF over GST control) | 1.12 fold enrichment (6-mer frequency, TF over GST control) | 1.04 fold enrichment (6-mer frequency, TF over GST control) | 
19 | ACCAAA | 1.01 fold enrichment (6-mer frequency, TF over GST control) | 1.06 fold enrichment (6-mer frequency, TF over GST control) |  |  | 
20 | TGGCCG | 1.11 fold enrichment (6-mer frequency, TF over GST control) | 1.14 fold enrichment (6-mer frequency, TF over GST control) | 1.14 fold enrichment (6-mer frequency, TF over GST control) |  | 
21 | CACATG | 1.18 fold enrichment (6-mer frequency, TF over GST control) | 1.11 fold enrichment (6-mer frequency, TF over GST control) | 1.14 fold enrichment (6-mer frequency, TF over GST control) | 1.02 fold enrichment (6-mer frequency, TF over GST control) | 
22 | CTGGGC | 1.15 fold enrichment (6-mer frequency, TF over GST control) | 1.05 fold enrichment (6-mer frequency, TF over GST control) | 1.02 fold enrichment (6-mer frequency, TF over GST control) |  | 
23 | TCATGT | 1.14 fold enrichment (6-mer frequency, TF over GST control) | 1.15 fold enrichment (6-mer frequency, TF over GST control) |  | 1.01 fold enrichment (6-mer frequency, TF over GST control) | 
24 | CATACA | 1.11 fold enrichment (6-mer frequency, TF over GST control) | 1.05 fold enrichment (6-mer frequency, TF over GST control) | 1.22 fold enrichment (6-mer frequency, TF over GST control) |  | 
25 | ATGCAG | 1.09 fold enrichment (6-mer frequency, TF over GST control) | 1.06 fold enrichment (6-mer frequency, TF over GST control) |  | 1.06 fold enrichment (6-mer frequency, TF over GST control) | 
26 | TGCCCA | 1.21 fold enrichment (6-mer frequency, TF over GST control) | 1.09 fold enrichment (6-mer frequency, TF over GST control) |  | 1.01 fold enrichment (6-mer frequency, TF over GST control) | 
27 | ACGACC | 1.18 fold enrichment (6-mer frequency, TF over GST control) | 1.03 fold enrichment (6-mer frequency, TF over GST control) | 1.31 fold enrichment (6-mer frequency, TF over GST control) | 1.17 fold enrichment (6-mer frequency, TF over GST control) | 
28 | AGCGCC | 1.01 fold enrichment (6-mer frequency, TF over GST control) |  | 1.02 fold enrichment (6-mer frequency, TF over GST control) |  | 
29 | CATGCA | 1.1 fold enrichment (6-mer frequency, TF over GST control) | 1.02 fold enrichment (6-mer frequency, TF over GST control) | 1.02 fold enrichment (6-mer frequency, TF over GST control) | 1.01 fold enrichment (6-mer frequency, TF over GST control) | 
30 | GTTGTT | 1.17 fold enrichment (6-mer frequency, TF over GST control) | 1.09 fold enrichment (6-mer frequency, TF over GST control) | 1.1 fold enrichment (6-mer frequency, TF over GST control) | 1.19 fold enrichment (6-mer frequency, TF over GST control) | 
31 | GGTATC | 1.11 fold enrichment (6-mer frequency, TF over GST control) | 1.02 fold enrichment (6-mer frequency, TF over GST control) |  |  | 
32 | TGTGCG | 1.03 fold enrichment (6-mer frequency, TF over GST control) |  | 1.01 fold enrichment (6-mer frequency, TF over GST control) | 1.07 fold enrichment (6-mer frequency, TF over GST control) | 
33 | GCCTGA | 1.05 fold enrichment (6-mer frequency, TF over GST control) | 1.05 fold enrichment (6-mer frequency, TF over GST control) |  | 1.05 fold enrichment (6-mer frequency, TF over GST control) | 

Source: article PMC7862700, “An all-to-all approach to the identification of sequence-specific readers for epigenetic DNA modifications on cytosine”
